# Measured values: PubChem BioAssay (NCATS)
# Where “and” joins values, the source holds several entries; their conditions need not be identical. Equal values may be shown once. Results filed as inconclusive are left out. Where a structure was tested more than once in an assay, its records may differ in their call. A number with no mark means an inactive call. Calls of active or inactive are those of the source. Calls follow the shape of the dose curve; as a rule, active = well fitted curve in the direction sought with a large enough effect; inconclusive = small, poorly fitted or top-dose-only effect, or another doubt; inactive = no such curve, though single readings can be large; an effect the other way counts as inactive or inconclusive.
# Experiments:
# HEK293 = test: Cytotoxic Profiling of Annotated Libraries Using Quantitative High-Throughput Screening (AID 1296008); details: Five cell lines viability, CellTiter-Glo ATP luminescence, 48-72 h; max response: active compounds read low; also: nearly all actives have a fitted effect of over 60% in size; also: potency is read from the fitted curve at half-maximal effect
# Method in brief: (§1)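 Cells exposed to compounds for 48 or 72 hr at 37 degrees Celsius. Viability read as ATP-coupled luminescence with CellTiter-Glo after 10 min at room temperature.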
# HaCat [1] = test: as above; details: Five cell lines viability, CellTiter-Glo ATP luminescence, 48-72 h; max response: active compounds read low
# Method in brief: as §1
# KB-3-1 = test: as above; details: Five cell lines viability, CellTiter-Glo ATP luminescence, 48-72 h; max response: active compounds read low
# Method in brief: as §1
# NIH3T3 = test: as above; details: Five cell lines viability, CellTiter-Glo ATP luminescence, 48-72 h; max response: active compounds read low
# Method in brief: as §1
# HEK293T [2] = test: qHTS assay to identify novel small-molecules to repurpose for Merkel cell carcinoma treatment (AID 1296009); details: MCC and control cell lines, CellTiter-Glo viability, 72 h; series mostly up to 44.8 µM; also: nearly all actives have a fitted effect of over 60% in size; also: potency is read from the fitted curve at half-maximal effect
# Method in brief: (§2)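 Cells were incubated with compound for 72 hr at 37 degree celsius before CellTiter-Glo addition. Luminescence was normalized with no-cell wells as full cytotoxicity and DMSO as baseline.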
# MCC-26 = test: as above; details: MCC and control cell lines, CellTiter-Glo viability, 72 h; series mostly up to 46 µM
# Method in brief: as §2
# MKL-2 = test: as above; details: MCC and control cell lines, CellTiter-Glo viability, 72 h; series mostly up to 46 µM
# Method in brief: as §2
# UISO = test: as above; details: MCC and control cell lines, CellTiter-Glo viability, 72 h; series mostly up to 46 µM
# Method in brief: as §2
# C33A = test: Primary qHTS to identify gynecologic anti-cancer compounds using libraries of approved drugs and bioactive compounds (AID 1345084); details: Gynecologic cancer cell panel viability, ATPlite luminescence, 48 h; series mostly up to 57.5 µM; also: nearly all actives have a fitted effect of over 55% in size
# Method in brief: (§3)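 Five-point cytotoxicity, 48 h drug exposure at 37 C, 5% CO2, on cells seeded 16 h beforehand. ATP content read by ATPlite luminescence.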
# CASKI = test: as above; details: Gynecologic cancer cell panel viability, ATPlite luminescence, 48 h; series mostly up to 57.5 µM
# Method in brief: as §3
# Es-2 = test: as above; details: Gynecologic cancer cell panel viability, ATPlite luminescence, 48 h; series mostly up to 57.5 µM
# Method in brief: as §3
# Hek293T [3] = test: as above; details: Gynecologic cancer cell panel viability, ATPlite luminescence, 48 h, control line for the selectivity index; series mostly up to 57.5 µM
# Method in brief: as §3
# JEG-3 = test: as above; details: Gynecologic cancer cell panel viability, ATPlite luminescence, 48 h; series mostly up to 57.5 µM
# Method in brief: as §3
# MCC-13 = test: qHTS assay to identify novel small-molecules to repurpose for Merkel cell carcinoma treatment (AID 1296009); details: MCC and control cell lines, CellTiter-Glo viability, 72 h; series mostly up to 46 µM; also: nearly all actives have a fitted effect of over 60% in size; also: potency is read from the fitted curve at half-maximal effect
# Method in brief: as §2
# MKL-1 = test: as above; details: MCC and control cell lines, CellTiter-Glo viability, 72 h; series mostly up to 46 µM
# Method in brief: as §2
# WaGa = test: as above; details: MCC and control cell lines, CellTiter-Glo viability, 72 h; series mostly up to 46 µM
# Method in brief: as §2
# CRL-7250 = normal cell line; test: Cytotoxic Profiling of Annotated Libraries Using Quantitative High-Throughput Screening (AID 1296008); details: Five cell lines viability, CellTiter-Glo ATP luminescence, 48-72 h; max response: active compounds read low; also: nearly all actives have a fitted effect of over 60% in size; also: potency is read from the fitted curve at half-maximal effect
# Method in brief: as §1
# HeLa = test: Primary qHTS to identify gynecologic anti-cancer compounds using libraries of approved drugs and bioactive compounds (AID 1345084); details: Gynecologic cancer cell panel viability, ATPlite luminescence, 48 h; series mostly up to 57.5 µM; also: nearly all actives have a fitted effect of over 55% in size
# Method in brief: as §3
# HACAT [4] = test: qHTS assay to identify novel small-molecules to repurpose for Merkel cell carcinoma treatment (AID 1296009); details: MCC and control cell lines, CellTiter-Glo viability, 72 h; at 44.8 µM (top of the series) unless noted; also: nearly all actives have a fitted effect of over 60% in size; also: potency is read from the fitted curve at half-maximal effect
# Method in brief: as §2
# % is scaled to controls: 0 for no effect and ±100 for the full control effect.
smiles,measurement,setting,value
Cc1cncc2cccc(S(=O)(=O)N3CCCN(C(=O)CN)C[C@@H]3C)c12,outcome,HEK293,inactive
same,Potency,HaCat [1],8.33 µM (active)
same,max response,KB-3-1,-18.7% and -19.4%
same,Potency,NIH3T3,26.4 µM (active)
same,Potency,HEK293T [2],inactive
same,Potency,MCC-26,inactive
same,Potency,MKL-2,inactive
same,Potency,UISO,inactive
same,Potency,C33A,inactive
same,Potency,CASKI,inactive
same,Potency,Es-2,inactive
same,Potency,Hek293T [3],inactive
same,Potency,JEG-3,inactive
Cn1cc(-c2ccc3ncc(Cc4ccc5ncccc5c4)n3n2)cn1,max response,HEK293,4.11%
same,Potency,HaCat [1],20.6 µM (active)
same,max response,HaCat [1],-43.1%
same,max response,KB-3-1,8.56% and 1.39%
same,Potency,MCC-13,inactive
same,Potency,MCC-26,inactive
same,Potency,MKL-1,inactive
same,Potency,MKL-2,inactive
same,Potency,UISO,inactive
same,Potency,WaGa,inactive
same,Potency,Hek293T [3],inactive
c1cc(N[C@@H]2CCNC2)nc(-c2cnc3ccc(-c4cn[nH]c4)cn23)c1,Potency,CRL-7250,11.8 µM (active)
same,Potency,MCC-13,inactive
same,Potency,MCC-26,inactive
same,Potency,MKL-1,8.33 µM (active)
same,Potency,MKL-2,7.43 µM (active)
same,Potency,UISO,16.6 µM (active)
same,Potency,Es-2,inactive
same,Potency,HeLa,inactive
same,Potency,Hek293T [3],inactive
same,Potency,JEG-3,inactive
COc1cc(OC)cc(-c2ccc3ncc4ccc(=O)n(-c5ccc(N6CCNCC6)c(C(F)(F)F)c5)c4c3c2)c1,Potency,CRL-7250,10.5 µM (active)
same,Potency,NIH3T3,14.8 µM (active)
same,Potency,MKL-1,18.7 µM (active)
same,Potency,MKL-2,8.33 µM (active)
same,Potency,UISO,16.6 µM (active)
CCCCCN=C(N)NN=Cc1c[nH]c2ccc(OC)cc12,Potency,KB-3-1,10.5 µM (active)
same,Potency,NIH3T3,13.2 µM (active)
Cc1ccc(-n2[nH]c(C)c(N=Nc3cccc(-c4cccc(C(=O)O)c4)c3O)c2=O)cc1C,Potency,HaCat [1],21.1 µM (active)
same,max response,KB-3-1,-13.9%
same,Potency,MCC-13,inactive
same,Potency,MCC-26,inactive
same,Potency,C33A,inactive
same,Potency,CASKI,inactive
same,Potency,HeLa,inactive
same,Potency,JEG-3,inactive
Cc1[nH]c(C=C2C(=O)Nc3ccccc32)c(C)c1CCC(=O)O,max response,HaCat [1],0.623%
same,max response,KB-3-1,3.92%
same,Potency,NIH3T3,1.48 µM (active)
same,Potency,MKL-1,0.372 µM (active)
same,Potency,UISO,0.469 µM (active)
same,Potency,WaGa,0.187 µM (active)
CCC(C(=O)O)C1CCC(C)C(C(C)C(O)C(C)C(=O)C(CC)C2OC3(C=CC(O)[C@@]4(CC[C@](C)(C5CC[C@@](O)(CC)C(C)O5)O4)O3)C(C)CC2C)O1 (stereo partly drawn),Potency,HEK293,1.18 µM (active)
same,Potency,NIH3T3,8.33 µM (active)
same,Potency,MCC-13,10.5 µM (active)
same,Potency,MKL-1,2.96 µM (active)
same,Potency,MKL-2,3.32 µM (active)
same,Potency,UISO,3.72 µM (active)
same,Potency,WaGa,2.96 µM (active)
COc1cc(OC)c(C=CS(=O)(=O)Cc2ccc(OC)c(NCC(=O)O)c2)c(OC)c1,Potency,HEK293,0.118 µM (active)
same,max response,HaCat [1],3.08%
same,Potency,NIH3T3,0.105 µM (active)
same,Potency,MKL-2,0.0935 µM (active)
Nc1nc(N)c2nc(-c3cccc(O)c3)c(-c3cccc(O)c3)nc2n1,Potency,HaCat [1],14.8 µM (active)
same,Potency,KB-3-1,10.5 µM (active)
same,Potency,MCC-13,inactive
same,Potency,MCC-26,inactive
CCCCCCCCc1ccc(CCC(N)(CO)CO)cc1,Potency,HaCat [1],18.7 µM (active)
same,Potency,MCC-13,inactive
same,Potency,MCC-26,inactive
same,Potency,WaGa,inactive
CCCNC(=O)[C@H]1O[C@H]1C(=O)N[C@H](C(=O)N1CCC[C@@H]1C(=O)OC)C(C)CC (stereo partly drawn),Potency,HEK293,10.5 µM (active)
same,outcome,HaCat [1],inactive
same,outcome,HACAT [4],inactive
same,Potency,MCC-13,20.9 µM (active)
same,Potency,MKL-1,5.26 µM (active)
same,Potency,MKL-2,3.32 µM (active)
same,Potency,UISO,18.7 µM (active)
same,Potency,WaGa,8.33 µM (active)
Oc1ccc(-c2ccc(-c3cc(Nc4cccc(CNC5CC5)c4)n[nH]3)cc2)c(O)c1,Potency,HEK293,1.18 µM (active)
same,Potency,KB-3-1,1.32 µM (active)
same,Potency,MKL-1,6.62 µM (active)
same,Potency,UISO,5.26 µM (active)
CC(C)NC[C@@H](C(=O)N1CCN(c2ncnc3c2[C@H](C)C[C@H]3O)CC1)c1ccc(Cl)cc1,Potency,HEK293,0.209 µM (active)
same,Potency,HaCat [1],4.18 µM (active)
same,Potency,MCC-13,inactive
same,Potency,MCC-26,inactive
same,Potency,MKL-2,1.66 µM (active)
same,Potency,WaGa,2.09 µM (active)
COc1cc2c(cc1O)CCC1C2CC[C@@]2(C)C1CC[C@@H]2O (stereo partly drawn),Potency,HEK293,1.18 µM (active)
same,Potency,KB-3-1,3.32 µM (active)
same,Potency,NIH3T3,4.18 µM (active)
same,Potency,MCC-26,inactive
O=[N+]([O-])c1cn2c(n1)OC[C@@H](OCc1ccc(OC(F)(F)F)cc1)C2,max response,KB-3-1,-6.53%
same,max response,NIH3T3,-7.72%
same,Potency,MCC-13,inactive
same,Potency,MCC-26,inactive
same,Potency,MKL-1,inactive
same,Potency,MKL-2,inactive
same,Potency,UISO,inactive
same,Potency,WaGa,inactive
CC(C)Oc1ccc(C(=O)N[C@H](CNC(=O)CN(C)C)Cc2ccc(-c3cn4cccc([C@H](C)O)c4n3)cc2)cc1Cl,Potency,HEK293,0.372 µM (active)
same,Potency,KB-3-1,0.332 µM (active)
same,Potency,MCC-26,inactive
same,Potency,MKL-1,inactive
same,Potency,MKL-2,inactive
Cc1cnn(C)c1C(=O)Nc1cc(Nc2ccc3c(C=Cc4ccccn4)n[nH]c3c2)ccc1F,Potency,NIH3T3,13.2 µM (active)
same,Potency,UISO,16.6 µM (active)
Cc1noc(-c2ccc(CSCCC(=O)O)cc2)c1NC(=O)OC(C)c1ccccc1Cl (stereo not drawn),max response,HaCat [1],-23.2%
same,outcome,KB-3-1,inactive
same,Potency,MCC-13,inactive
same,Potency,MKL-1,inactive
same,Potency,MKL-2,inactive
same,Potency,UISO,inactive
same,Potency,WaGa,inactive
